Legend:
[1] = target: Dual specificity protein kinase CLK3 (Homo sapiens) (UniProt P49761); conditions: at 1 µM;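 note: each value is the mean inhibition of CLK3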
[2] = target: Dual specificity tyrosine-phosphorylation-regulated kinase 1A (Homo sapiens) (UniProt Q13627); conditions: at 0.1 µM
[3] = target: Dual specificity tyrosine-phosphorylation-regulated kinase 1A (Homo sapiens) (UniProt Q13627); conditions: at 1 µM
[4] = target: Dual specificity tyrosine-phosphorylation-regulated kinase 1B (Homo sapiens) (UniProt Q9Y463); conditions: at 0.1 µM
[5] = target: Dual specificity tyrosine-phosphorylation-regulated kinase 1B (Homo sapiens) (UniProt Q9Y463); conditions: at 1 µM
[6] = target: T1, Dual specificity tyrosine-phosphorylation-regulated kinase 2 (Homo sapiens) (UniProt Q92630); conditions: at 0.1 µM
T1 sequence (whole entry): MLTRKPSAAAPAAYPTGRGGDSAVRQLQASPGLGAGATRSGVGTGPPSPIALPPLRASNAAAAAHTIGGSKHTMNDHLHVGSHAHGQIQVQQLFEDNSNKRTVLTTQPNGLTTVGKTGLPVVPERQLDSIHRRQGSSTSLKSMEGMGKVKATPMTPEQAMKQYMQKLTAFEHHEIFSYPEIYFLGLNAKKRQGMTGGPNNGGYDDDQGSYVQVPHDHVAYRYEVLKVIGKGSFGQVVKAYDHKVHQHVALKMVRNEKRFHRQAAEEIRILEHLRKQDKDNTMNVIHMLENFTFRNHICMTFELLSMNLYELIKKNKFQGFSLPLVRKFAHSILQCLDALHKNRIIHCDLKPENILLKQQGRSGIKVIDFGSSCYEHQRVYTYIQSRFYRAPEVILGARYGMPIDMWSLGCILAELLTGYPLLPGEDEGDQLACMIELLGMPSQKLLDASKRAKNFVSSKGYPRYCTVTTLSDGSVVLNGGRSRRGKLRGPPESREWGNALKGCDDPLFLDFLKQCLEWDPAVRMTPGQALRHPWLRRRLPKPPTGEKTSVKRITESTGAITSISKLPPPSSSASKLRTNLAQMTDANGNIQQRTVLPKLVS

[7] = target: T1, Dual specificity tyrosine-phosphorylation-regulated kinase 2 (Homo sapiens); conditions: at 1 µM
[8] = target: Glycogen synthase kinase-3 alpha (Homo sapiens) (UniProt P49840); conditions: at 0.1 µM
[9] = target: Glycogen synthase kinase-3 alpha (Homo sapiens) (UniProt P49840); conditions: at 1 µM
[10] = target: Glycogen synthase kinase-3 beta (Homo sapiens) (UniProt P49841); conditions: at 0.1 µM
[11] = target: Glycogen synthase kinase-3 beta (Homo sapiens) (UniProt P49841); conditions: at 1 µM
[12] = target: Homeodomain-interacting protein kinase 1 (Homo sapiens) (UniProt Q86Z02); conditions: at 0.1 µM
[13] = target: Homeodomain-interacting protein kinase 1 (Homo sapiens) (UniProt Q86Z02); conditions: at 1 µM
[14] = target: T2, Homeodomain-interacting protein kinase 4 (Homo sapiens) (UniProt Q8NE63); conditions: at 0.1 µM
T2 sequence (whole entry): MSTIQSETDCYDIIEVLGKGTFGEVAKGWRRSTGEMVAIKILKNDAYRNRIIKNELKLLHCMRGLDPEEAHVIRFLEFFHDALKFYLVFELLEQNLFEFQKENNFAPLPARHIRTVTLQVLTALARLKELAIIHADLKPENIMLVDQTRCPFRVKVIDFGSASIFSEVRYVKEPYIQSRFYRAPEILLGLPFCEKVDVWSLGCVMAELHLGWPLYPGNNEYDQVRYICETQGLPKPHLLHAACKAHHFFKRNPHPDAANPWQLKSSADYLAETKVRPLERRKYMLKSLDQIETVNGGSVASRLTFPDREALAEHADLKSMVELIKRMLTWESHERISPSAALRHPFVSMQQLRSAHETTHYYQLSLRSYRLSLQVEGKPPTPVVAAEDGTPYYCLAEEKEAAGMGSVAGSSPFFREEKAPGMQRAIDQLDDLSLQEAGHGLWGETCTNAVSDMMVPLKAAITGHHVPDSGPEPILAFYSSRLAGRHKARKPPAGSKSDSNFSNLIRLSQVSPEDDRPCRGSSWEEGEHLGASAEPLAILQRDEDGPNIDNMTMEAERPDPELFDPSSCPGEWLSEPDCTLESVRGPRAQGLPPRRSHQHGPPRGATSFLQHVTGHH

[15] = target: T2, Homeodomain-interacting protein kinase 4 (Homo sapiens); conditions: at 1 µM
[16] = target: Mitogen-activated protein kinase 9 (Homo sapiens) (UniProt P45984); conditions: at 0.1 µM
[17] = target: Mitogen-activated protein kinase 9 (Homo sapiens) (UniProt P45984); conditions: at 1 µM
[18] = target: Mitogen-activated protein kinase 1 (Homo sapiens) (UniProt P28482); conditions: at 0.1 µM
[19] = target: Mitogen-activated protein kinase 1 (Homo sapiens) (UniProt P28482); conditions: at 1 µM
[20] = target: Mitogen-activated protein kinase 3 (Homo sapiens) (UniProt P27361); conditions: at 0.1 µM;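 note: each value is a mean inhibition figure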
Sequence of Mitogen-activated protein kinase 3 (Homo sapiens) (P27361 whole entry): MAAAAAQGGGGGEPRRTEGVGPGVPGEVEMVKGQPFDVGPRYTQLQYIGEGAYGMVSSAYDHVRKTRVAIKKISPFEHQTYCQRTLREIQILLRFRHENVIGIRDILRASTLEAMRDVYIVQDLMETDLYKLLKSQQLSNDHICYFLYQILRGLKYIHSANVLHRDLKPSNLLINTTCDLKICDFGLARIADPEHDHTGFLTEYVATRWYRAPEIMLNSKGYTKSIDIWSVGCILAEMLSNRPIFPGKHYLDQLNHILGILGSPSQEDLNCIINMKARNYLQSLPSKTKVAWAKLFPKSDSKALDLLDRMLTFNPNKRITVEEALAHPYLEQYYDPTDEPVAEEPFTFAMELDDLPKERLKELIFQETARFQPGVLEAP

Sequence of Homeodomain-interacting protein kinase 1 (Homo sapiens) (Q86Z02 whole entry, looked up): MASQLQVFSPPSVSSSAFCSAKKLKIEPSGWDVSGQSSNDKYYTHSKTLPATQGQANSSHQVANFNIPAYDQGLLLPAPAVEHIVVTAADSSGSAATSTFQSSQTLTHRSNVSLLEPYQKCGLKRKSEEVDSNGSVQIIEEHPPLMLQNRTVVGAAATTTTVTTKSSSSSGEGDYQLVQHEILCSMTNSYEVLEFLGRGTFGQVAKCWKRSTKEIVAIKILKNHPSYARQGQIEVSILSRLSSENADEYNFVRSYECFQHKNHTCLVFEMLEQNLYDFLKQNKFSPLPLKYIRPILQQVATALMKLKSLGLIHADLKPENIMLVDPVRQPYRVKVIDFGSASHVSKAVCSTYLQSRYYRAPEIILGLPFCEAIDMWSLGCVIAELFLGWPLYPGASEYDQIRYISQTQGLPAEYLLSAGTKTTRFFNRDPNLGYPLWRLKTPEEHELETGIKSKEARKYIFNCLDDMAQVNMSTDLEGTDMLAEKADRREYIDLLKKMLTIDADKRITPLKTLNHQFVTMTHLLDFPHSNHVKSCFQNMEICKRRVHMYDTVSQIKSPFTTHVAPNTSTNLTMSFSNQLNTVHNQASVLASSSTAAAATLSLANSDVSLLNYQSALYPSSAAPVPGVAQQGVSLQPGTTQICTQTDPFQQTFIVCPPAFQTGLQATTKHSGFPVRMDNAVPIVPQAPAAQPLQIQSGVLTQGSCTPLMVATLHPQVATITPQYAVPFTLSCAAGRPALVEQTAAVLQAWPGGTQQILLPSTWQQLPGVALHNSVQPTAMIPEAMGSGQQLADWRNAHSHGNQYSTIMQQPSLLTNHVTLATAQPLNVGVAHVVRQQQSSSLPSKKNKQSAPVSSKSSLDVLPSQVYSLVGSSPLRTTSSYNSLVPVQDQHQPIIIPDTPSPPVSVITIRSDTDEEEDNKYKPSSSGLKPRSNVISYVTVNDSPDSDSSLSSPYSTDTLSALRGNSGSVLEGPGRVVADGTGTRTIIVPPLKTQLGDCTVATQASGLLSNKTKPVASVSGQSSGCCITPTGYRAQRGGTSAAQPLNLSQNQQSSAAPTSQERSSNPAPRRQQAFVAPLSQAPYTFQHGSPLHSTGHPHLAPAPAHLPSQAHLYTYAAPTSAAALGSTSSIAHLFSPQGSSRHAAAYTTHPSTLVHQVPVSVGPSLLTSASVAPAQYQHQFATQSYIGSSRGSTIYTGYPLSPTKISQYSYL
Sequence of Glycogen synthase kinase-3 alpha (Homo sapiens) (P49840 2-483 limits assumed): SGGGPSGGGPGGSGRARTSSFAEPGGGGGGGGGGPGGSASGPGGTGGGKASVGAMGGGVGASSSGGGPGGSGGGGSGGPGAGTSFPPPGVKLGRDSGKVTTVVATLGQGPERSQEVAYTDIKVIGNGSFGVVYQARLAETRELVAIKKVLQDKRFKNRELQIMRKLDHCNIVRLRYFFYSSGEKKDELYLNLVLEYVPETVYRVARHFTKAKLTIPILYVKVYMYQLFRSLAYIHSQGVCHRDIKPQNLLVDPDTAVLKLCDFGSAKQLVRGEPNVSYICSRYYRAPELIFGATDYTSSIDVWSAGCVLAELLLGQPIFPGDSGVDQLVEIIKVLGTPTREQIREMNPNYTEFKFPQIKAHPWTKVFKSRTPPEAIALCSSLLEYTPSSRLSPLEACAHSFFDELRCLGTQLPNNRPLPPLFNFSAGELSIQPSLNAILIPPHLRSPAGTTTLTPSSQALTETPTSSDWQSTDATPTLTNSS
Sequence of Dual specificity tyrosine-phosphorylation-regulated kinase 1B (Homo sapiens) (Q9Y463 whole entry, looked up): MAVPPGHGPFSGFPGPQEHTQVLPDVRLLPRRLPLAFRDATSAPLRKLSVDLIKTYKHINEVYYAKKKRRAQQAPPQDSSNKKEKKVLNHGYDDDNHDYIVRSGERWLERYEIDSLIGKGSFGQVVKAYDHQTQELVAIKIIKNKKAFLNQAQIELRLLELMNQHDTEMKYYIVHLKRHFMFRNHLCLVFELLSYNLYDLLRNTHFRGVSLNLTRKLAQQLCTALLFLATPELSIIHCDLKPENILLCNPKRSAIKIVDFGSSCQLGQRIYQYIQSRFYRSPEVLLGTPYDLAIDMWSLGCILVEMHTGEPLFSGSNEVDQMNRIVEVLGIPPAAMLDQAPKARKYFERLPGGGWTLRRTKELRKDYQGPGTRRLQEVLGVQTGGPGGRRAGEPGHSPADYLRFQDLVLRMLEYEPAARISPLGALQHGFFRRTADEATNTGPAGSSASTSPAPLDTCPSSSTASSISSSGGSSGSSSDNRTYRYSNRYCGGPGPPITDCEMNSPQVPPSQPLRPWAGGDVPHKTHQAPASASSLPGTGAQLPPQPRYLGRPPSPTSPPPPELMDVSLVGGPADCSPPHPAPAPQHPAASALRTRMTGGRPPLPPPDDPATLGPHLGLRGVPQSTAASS
Sequence of Mitogen-activated protein kinase 1 (Homo sapiens) (P28482 whole entry): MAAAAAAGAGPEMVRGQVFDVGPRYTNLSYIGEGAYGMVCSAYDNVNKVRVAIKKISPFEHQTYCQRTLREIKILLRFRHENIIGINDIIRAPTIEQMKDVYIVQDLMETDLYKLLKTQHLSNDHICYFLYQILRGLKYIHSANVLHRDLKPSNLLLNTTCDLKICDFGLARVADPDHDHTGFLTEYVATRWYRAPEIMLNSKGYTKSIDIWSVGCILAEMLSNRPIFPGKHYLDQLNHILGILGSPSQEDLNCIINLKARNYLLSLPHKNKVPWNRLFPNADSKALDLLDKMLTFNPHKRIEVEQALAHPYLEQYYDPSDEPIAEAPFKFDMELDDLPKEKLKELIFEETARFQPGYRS
Sequence of Mitogen-activated protein kinase 9 (Homo sapiens) (P45984 whole entry, looked up): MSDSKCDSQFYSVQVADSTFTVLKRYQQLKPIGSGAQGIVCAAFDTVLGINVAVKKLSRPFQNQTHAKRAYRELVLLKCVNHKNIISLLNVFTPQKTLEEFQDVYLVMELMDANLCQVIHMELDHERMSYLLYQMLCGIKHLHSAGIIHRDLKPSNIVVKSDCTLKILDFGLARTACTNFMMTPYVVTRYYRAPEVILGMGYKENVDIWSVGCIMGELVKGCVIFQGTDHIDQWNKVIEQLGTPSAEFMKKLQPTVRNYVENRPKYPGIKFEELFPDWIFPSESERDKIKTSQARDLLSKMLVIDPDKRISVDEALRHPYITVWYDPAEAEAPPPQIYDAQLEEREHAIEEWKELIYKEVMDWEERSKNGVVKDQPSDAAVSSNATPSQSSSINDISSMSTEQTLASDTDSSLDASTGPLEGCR
Sequence of Glycogen synthase kinase-3 beta (Homo sapiens) (P49841 whole entry, looked up): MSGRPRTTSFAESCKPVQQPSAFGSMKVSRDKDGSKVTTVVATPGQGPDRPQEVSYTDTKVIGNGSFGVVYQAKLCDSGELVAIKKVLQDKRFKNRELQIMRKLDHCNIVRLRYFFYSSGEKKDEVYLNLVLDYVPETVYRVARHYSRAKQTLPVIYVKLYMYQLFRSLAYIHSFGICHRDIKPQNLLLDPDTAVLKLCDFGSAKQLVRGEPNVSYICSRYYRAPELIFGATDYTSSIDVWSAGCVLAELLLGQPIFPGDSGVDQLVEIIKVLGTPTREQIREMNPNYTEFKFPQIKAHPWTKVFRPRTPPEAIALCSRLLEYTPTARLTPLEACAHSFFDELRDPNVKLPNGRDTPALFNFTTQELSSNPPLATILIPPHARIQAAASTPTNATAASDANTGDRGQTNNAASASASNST
Sequence of Dual specificity protein kinase CLK3 (Homo sapiens) (P49761 whole entry, looked up): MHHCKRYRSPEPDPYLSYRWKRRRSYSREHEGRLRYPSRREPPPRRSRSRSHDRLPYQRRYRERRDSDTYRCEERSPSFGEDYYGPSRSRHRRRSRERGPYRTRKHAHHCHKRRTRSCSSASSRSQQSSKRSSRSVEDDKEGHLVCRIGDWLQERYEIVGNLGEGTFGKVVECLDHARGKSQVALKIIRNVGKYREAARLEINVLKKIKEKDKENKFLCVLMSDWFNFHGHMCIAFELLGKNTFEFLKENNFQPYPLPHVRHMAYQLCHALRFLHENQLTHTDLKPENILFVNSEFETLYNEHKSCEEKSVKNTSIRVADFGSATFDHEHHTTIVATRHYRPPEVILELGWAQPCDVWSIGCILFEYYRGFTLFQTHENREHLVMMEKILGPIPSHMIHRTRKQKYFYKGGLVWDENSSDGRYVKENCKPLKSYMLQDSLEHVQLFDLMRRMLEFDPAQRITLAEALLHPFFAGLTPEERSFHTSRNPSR

SMILES	inhibition [1] [%]	inhibition [2] [%]	inhibition [3] [%]	inhibition [4] [%]	inhibition [5] [%]	inhibition [6] [%]	inhibition [7] [%]	inhibition [8] [%]	inhibition [9] [%]	inhibition [10] [%]	inhibition [11] [%]	inhibition [12] [%]	inhibition [13] [%]	inhibition [14] [%]	inhibition [15] [%]	inhibition [16] [%]	inhibition [17] [%]	inhibition [18] [%]	inhibition [19] [%]	inhibition [20] [%]
Cc1ccc(C(=O)NC2CCCCC2)cc1-c1ccc(C(=O)NCC2CC2)cc1	1.19	0.7	-0.59	0.96	0.46	1.77	1.81	1.78	1.84	1.78	0.33	-0.44	1.1	1.23	3.16	5.74	6.33	3.78	4.11	2.55
NC(=O)c1ccc(-c2nc(-c3ccccn3)c(-c3ccc4c(c3)OCO4)[nH]2)cc1	1.76	1.47	3.08	-0.77	0.83	1.43	1.31	2.47	3.92	1.88	6.9	-0.15	2.8	1.68	1.67	1.97	5.34	2.52	1.22	1.34
COc1cc2c(cc1Nc1nc(N3CCc4ccccc43)c3cc[nH]c3n1)N(C(=O)CN(C)C)CC2	2.24	0.78	3.98	0.64	2.3	2.22	2.02	0.35	1.16	0.15	0.72	-1.15	2.7	1.42	2.99	1.11	1.82	0.85	2.12	2.89
CC1=C(C(=O)Nc2ccc3[nH]ncc3c2)C(c2ccc3ccccc3c2)CC(=O)N1 (stereo not given)	4.72	3.4	5.32	2.6	3.67	0.96	1.61	2.64	5.8	2.72	7.81	1.49	4.61	1.02	4.03	0.73	2.65	5.52	39.5	3.92
CS(=O)(=O)Nc1ccc(N/C=C2\C(=O)Nc3ccccc32)cc1	1.06	0.92	10.4	3.56	13.9	-1.66	-0.97	7.94	19.6	6.71	17.2	-1.53	3.36	0.6	4.82	0.25	5.63	-4.34	-2.51	-0.36
Cc1cccc(-c2n[nH]cc2-c2ccc3ncccc3n2)n1	-3.14	1.27	6.72	-0.18	4.09	0.1	4.03	0.39	1.15	-0.14	0.05	-0.8	6.4	-0.32	0.37	1.26	-0.31	0.39	1.2	3.13
COc1ccc2cc(-c3c(-c4ccncc4)nc(-c4ccc([S+](C)[O-])cc4)n3C)ccc2c1 (stereo not given)	0.67	0.49	3.52	-0.23	0.37	3.31	1.71	4.07	11.5	2.47	9.29	-1.81	1.99	0.14	-0.51	1.55	4.27	1.94	2.54	4.68
c1cnn2ncc(-c3ccnc(Nc4ccc5c(c4)OCCO5)n3)c2c1	52	79.6	87.6	80.6	88.9	10.7	50.8	75.6	92.5	74.4	91	86.2	93	42.3	79.8	12.8	54.4	6.5	24	6.55
COc1ccc(-c2ccncc2)cc1C(N)=O	0.61	3.91	6.95	-1.51	2.44	3.8	9.87	3	4.53	2.89	4.32	-2.78	3.84	0.07	4.19	4.22	5.45	5.23	6.46	3.61
CCc1cccc(NC(=O)Nc2ccc(Oc3ccc4nc(NC(=O)OC)[nH]c4c3)cc2)c1	0.82	0.05	1.26	0.7	1.1	0.73	1.13	1.53	4.83	1.88	6.49	1.47	4.9	7.33	13.9	2.67	1.01	2.12	0.03	2.25
O=C1Nc2ccc(C(=O)c3ccco3)cc2C1=Cc1cc(Cl)c(O)c(Cl)c1	63.8	40.5	78.3	47.4	81.5	3.34	13.4	24.5	70.1	31.1	75.8	14	54.1	4.69	32.9	2.31	6.22	2.44	4.55	1.44
CCn1c(-c2nonc2N)nc2c(N3CCCC3)nccc21	1.31	3.13	8.89	2.51	6.95	-1.18	-1.63	1.82	4.77	2	3.59	-0.15	6.29	-0.26	2.71	-4.08	-4.92	-2.76	-3.21	0.68
CCCN1CCC(Oc2cc(Nc3nc(Nc4cccc(F)c4C(N)=O)c4cc[nH]c4n3)c(OC)cc2Cl)CC1	1.7	2.64	25.9	3.49	27.1	-0.2	0.67	3.45	9.53	3.22	9.38	2.76	18.8	3.27	24.8	1.29	2.98	0.93	17.9	0.36
COc1ccc(-c2nn3ncccc3c2-c2ccnc(Nc3ccc(Cl)c(C(F)(F)F)c3)n2)cc1	0.49	-0.17	2.05	-1.42	0.89	1.06	1.84	2.46	3.98	1.3	4.05	-0.18	-0.9	1.05	1.36	1.72	4.38	3.47	3.46	4.84
